# D1 PAM: Potentiators of Human D1 Dopamine Receptor: qHTS | D(1A) dopamine receptor (Homo sapiens), P21728 | HEK293 TREx D1 cells, calcium flux, dopamine EC20 potentiation | potentiation, % at 10 µM | 0.036% of 360,000 active | AID 504651, 2011; in the data active = potentiation above about 30%; note: 0% is about no effect
# D1 ag: Allosteric Agonists of the Human D1 Dopamine Receptor: qHTS. D(1A) dopamine receptor (Homo sapiens), P21728. HEK293 T-REx D1 cells, calcium flux, agonist mode. activation, % at 2 µM. 1% of 360,000 active. AID 504660, 2011; note: 0% is about no effect
#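 Tetracycline-induced HEK293 TREx D1 cells, force-coupled to calcium signalling, were dye-loaded with a no-wash calcium kit. Compound was pin-added after a 10 s baseline. Fluorescence was read kinetically at 1 cycle/s for 180 s, with calcium rises flagged as agonism.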
# D1 antagonist: Antagonist of Human D 1 Dopamine Receptor: qHTS; AID 504652, 2011; HEK293 TREx D1 cells, calcium flux, dopamine EC80; active compounds read low; D(1A) dopamine receptor (Homo sapiens), P21728; 3.2% of 360,000 active; activity change, negative = inhibition, % at 10 µM; in the data active = activity change below about -30%; note: % is set by controls: 0 for no effect and ±100 for the full control effect
#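 Tetracycline-induced HEK293 Trex D1 cells, force-coupled to calcium, dye-loaded; compounds added and read 180 s, then EC80 dopamine added and calcium flux tracked kinetically another 180 s.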
# TRHR PAM: qHTS for Small Molecule Agonists and Allosteric Enhancers of Human TRH Receptor: Primary Screen for Enhancers | Thyrotropin-releasing hormone receptor (Homo sapiens), P34981 | TRHR cells, fluo-8 calcium fluorescence, EC20 TRH enhancement | enhancement, % at 2 µM | 0.66% of 360,000 active; in the data active = enhancement above about 30%; note: 0% is about no effect
# Target sequence (P34981 whole entry, looked up): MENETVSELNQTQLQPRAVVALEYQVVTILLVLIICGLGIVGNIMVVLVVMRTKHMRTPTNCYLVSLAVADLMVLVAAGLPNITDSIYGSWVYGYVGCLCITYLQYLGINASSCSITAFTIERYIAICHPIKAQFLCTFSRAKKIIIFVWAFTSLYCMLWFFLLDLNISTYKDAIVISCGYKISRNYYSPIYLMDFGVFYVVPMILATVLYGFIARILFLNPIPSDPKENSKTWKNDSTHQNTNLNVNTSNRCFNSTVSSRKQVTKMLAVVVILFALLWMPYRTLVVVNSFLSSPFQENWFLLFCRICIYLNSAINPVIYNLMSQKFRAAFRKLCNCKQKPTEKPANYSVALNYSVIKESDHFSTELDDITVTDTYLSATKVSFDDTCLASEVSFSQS
#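 TRHR-expressing cells loaded with fluo-8 calcium dye were read kinetically (ex 480/em 530) during compound addition, then stimulated with an EC20 of TRH (10 nM final). Enhancement of the Gq-mediated intracellular calcium response was scored.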
# Glioma ERSR ind: qHTS for Inducers of the Endoplasmic Reticulum Stress Response (ERSR) in Human Glioma: qHTS | U87-MG GRP78 promoter luciferase reporter, 16 h | Potency, µM, inactives show at the top dose activation, actives largely listed as activators | 0.02% of 420,000 active; active = well fitted activation curve with a large enough effect; inconclusive = small, poorly fitted or top-dose-only effect; inactive = no such curve, though single readings can be large or run the other way; note: potency is the fitted concentration of half-maximal effect; series mostly up to about 76 µM; % of control where 0% means no effect; nearly all actives have a fitted effect of over 35% in size
#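 Stably transfected U87-MG glioma cells carrying a GRP78-based luciferase sensor; 16 h compound incubation. Luminescence end-point read 10 min after Bright-Glo addition at room temperature.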
# TRHR agonist: qHTS for Small Molecule Agonists and Allosteric Enhancers of Human TRH Receptor: Primary Screen for Agonists; Thyrotropin-releasing hormone receptor (Homo sapiens), P34981; TRHR cells, calcium flux fluo-8, FDSS agonist mode; activation, % at 2 µM; 0.18% of 360,000 active; note: 0% is about no effect
#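 Steps: seed TRHR cells overnight; add fluo-8 no-wash Ca dye, RT 30 min–1.5 h; record 10 s baseline; pin-transfer compounds; monitor fluorescence 1 cycle/s for the agonist window. Calcium increases flag candidate agonists.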
# An asterisk follows results filed as active; ? = inconclusive; . = not tested or not shown; ! = not confirmed by another sample. Shown are actives, neighbours in structure and some others; about 4% of the full set was active somewhere. Cut-off read from the data, not from the text of the source, unless noted: active = activation above about 30%; inactive = the rest.
SMILES,D1 PAM,D1 ag,D1 antagonist,TRHR PAM,Glioma ERSR ind,TRHR agonist
OCC1(Cc2ccccc2)CCN(Cc2cnc(-c3cccc4ccccc34)nc2)CC1,-7.2,5.2,-24.3,15.9,0.7%,-2.0
CCCn1cc2c(c1-c1cccc(C)c1)c(=O)n(C)c(=O)n2C,2.0,-1.0,1.5,-5.0,-4.3%,0.8
COc1ccc(OC)c(NC(=O)c2ccc(-c3nc(CSc4ccccc4)c(C)o3)cc2)c1,0.6,3.8,-32.1*,-2.9,-0.6%,0.8
COc1ccc(C(=O)NCCSCc2ccco2)cc1OC,-7.9,3.2,-34.3*,-2.9,-1.9%,0.2
O=C(Nc1nnc(S(=O)(=O)N2CCCCCC2)s1)c1ccccc1Cl,-6.7,8.0,-40.7*!,0.4,0.4%,0.6
COc1ccc(OCC(=O)N2CCN(c3cccc(Cl)c3)CC2)cc1,-0.4,-1.1,4.7,-0.7,-1.6%,-1.2
O=C(Nc1cccc(Cl)c1)Nc1c[nH]c(=O)[nH]c1=O,-4.8,0.0,9.4,-3.5,-6.2%,0.4
CCOC(=O)C1=C(N)Oc2c(oc(CO)cc2=O)C1c1ccc(Cl)cc1 (configuration not stated),1.9,-0.1,10.6,-2.3,0.0%,0.5
Cc1cccc2cc(C#N)c(SCC(=O)Nc3ccccc3N3CCOCC3)nc12,-0.3,4.7,0.9,7.1,-5.5%,0.9
NC(=S)N1OC[C@@H]2COc3ccc4ccccc4c3[C@@H]21,1.4,8.1,-5.5,24.7,-0.8%,0.7
COc1ccc(NS(=O)(=O)c2cccc(C(=O)OCC(=O)N3CCN(c4ccc(OC)cc4)CC3)c2)cc1,3.9,6.7,-69.0*,12.6,-6.8%,-0.2
CC[C@H](C)[C@H](NC(=O)[C@@H]1CCCN1C(=O)[C@H](Cc1cnc[nH]1)NC(=O)[C@H](CCCCNC(=O)[C@H](CCCN=C(N)N)NC(=O)OCc1ccccc1)NC(=O)[C@H](Cc1ccc(O)cc1)NC(=O)c1cccnc1)C(=O)O,.,.,.,.,-7.9%,.
CC(CCc1ccccc1)NS(=O)(=O)c1ccccc1Cl (configuration not stated),-6.5,1.1,12.0,2.7,-2.8%,-0.7
CCCCc1ccc(C2C(C#N)=C(N)SC(N)=C2C#N)s1,-8.6,62.5*,-67.2*,-1.6,.,10.4
COC(=O)c1cnn(-c2cc(Oc3cccc(C)c3)ncn2)c1N,-5.2,5.1,-5.0,2.4,-0.8%,0.0
CCOC(=O)C1C(c2cccc(Cl)c2Cl)NC(=O)NC1(O)C(F)(F)F (configuration not stated),-4.2,-3.4,-58.5*,8.7,1.4%,0.5
CC[C@H](C)[C@@H]1NC(=O)c2cc([N+](=O)[O-])cc(I)c2NCC[C@@H](C(N)=O)NC(=O)[C@H](CCCN=C(N)N)NC1=O,-1.9,-3.3,11.4,6.5,-6.3%,-0.5
CCOc1ccccc1N1CCN(Cc2cn[nH]c2-c2ccc(F)cc2)CC1,4.5,42.8*,57.5,3.3,-4.0%,0.5
CCCNC(=O)NC(=O)CN1CCCC1c1ccc2c(c1)OCCO2 (configuration not stated),-1.7,1.0,-24.0,-2.0,-2.0%,0.0
COc1ccc(-c2ccc(F)cc2)cc1[C@H]1[C@H]2C=CC[C@@H](C)[C@@H]2C(=O)N1Cc1ccccc1,-4.8,4.2,10.1,-4.3,-3.6%,4.6
C=CCOc1cccc(C(=O)N2CCCC(Nc3ccc(F)cc3)C2)c1 (configuration not stated),.,.,.,.,-2.7%,.
Cc1ccc(NC(=O)CSc2ncc(-c3ccccc3)n2C(=O)c2ccccc2)cc1,.,.,.,.,9.3%,.
CC(=O)c1cccc(NC(=O)CC2SC(N3CCCCC3)=NC2=O)c1 (configuration not stated),-5.2,0.8,-1.5,-2.0,-2.2%,0.1
COc1ccccc1NS(=O)(=O)c1cc([N+](=O)[O-])ccc1N/N=C/c1c[nH]c2ccccc12,-7.2,61.3*,-4.0,2.7,-9.9%,-0.5
CCc1ccc(OCC(O)CN2CCN(c3ccccn3)CC2)cc1 (configuration not stated),0.4,-3.3,-9.0,2.1,1.6%,-0.1
SMILES,D1 PAM,D1 ag,D1 antagonist,TRHR PAM,Glioma ERSR ind,TRHR agonist
Cc1ccc(NC(=O)[C@@H](c2ccccc2)N2Cc3ccccc3C2=O)cc1,-5.5,5.0,-2.8,-2.8,-1.4%,1.3
COc1ccc(-c2cc(=O)c3ccccc3o2)cc1OC,.,.,.,.,6.5%,.
O=C(COc1ccc(Br)cc1)NCCCNC(=O)c1cccnc1,-2.5,-0.4,-2.3,1.9,-2.6%,0.1
COc1ccc(C2=C/C(=C/c3cccnc3)C(=O)O2)cc1OC,-12.2,59.6*,-20.9,1.9,-3.0%,44.9*
COc1cccc(C(c2ccccc2)N2C3CCC2CN(S(=O)(=O)c2ccc(F)cc2)CC3)c1 (configuration not stated),-3.5,61.9*,-0.9,-4.1,-4.5%,0.5
CC(NC(=O)C1C(=O)N(CCO)C2(C)CC1c1ccccc1O2)c1ccccc1 (configuration not stated),-4.0,3.3,29.6,1.0,-0.3%,0.6
C=C(C)COc1ccc(-c2ncncc2-c2ccccc2)c(O)c1,-4.2,4.3,2.4,0.2,-4.2%,0.4
COc1cc(Br)c(CN2C(=O)NC3(CCCCCC3)C2=O)cc1OC,-5.7,16.1,5.7,3.7,-0.1%,-1.5
CCCN(CCC)C(=O)Cn1c(=O)n(-c2cccc(C)c2)c(=O)c2c1c1cc(OC)ccc1n2C,-0.1,2.1,-1.4,-5.5,-1.7%,-0.4
O=C(COC(=O)c1cc(S(=O)(=O)N2CCCCC2)ccc1N1CCOCC1)NCCc1ccc(F)cc1,-8.7,6.4,-14.0,30.8*,-4.1%,-0.4
O=C(OCc1nnc(-c2ccc(Cl)cc2)o1)C12CC3CC(CC(O)(C3)C1)C2,-8.0,8.3,-75.3*,-3.9,2.7%,0.3
CCOc1ccc(NS(=O)(=O)c2ccc(NC(=S)NC(=O)CC(C)C)cc2)cc1,-0.1,25.7,46.2,32.1*,10.5%,3.5
CC(C)C1COC(c2cccn2Cc2ccccc2Cl)=N1 (configuration not stated),2.0,0.4,-37.7*,11.3,-1.8%,-0.6
Cc1ccccc1C(=O)N=c1ccn(-c2nc3ccccc3nc2NS(=O)(=O)c2ccccc2)cc1,-7.5,38.8*,-0.4,5.1,-5.1%,7.8
COc1ccc(S(=O)(=O)N(CC(=O)O)c2ccc(C)cc2)cc1,2.9,2.7,-49.7*,1.1,-4.2%,0.1
COC(=O)CC1C(C)(C)C(=O)C2CC3=C(CC[C@]4(C)C3=CC(=O)OC4c3ccoc3)[C@@]1(C)C2=O (some centres not stated),.,.,.,.,-4.5%,.
O=C(NCC1CCCO1)c1ccc(NC(=O)c2cccc(Br)c2)cc1 (configuration not stated),-11.0,0.8,5.8,8.4,-3.0%,-0.4

# Assay outcomes: PubChem BioAssay, National Center for Advancing Translational Sciences (NCATS)
